Only a selection was taken, and hits are over-represented in it overall.
GIRK2 activ: activators of human GIRK2 potassium channels; G protein-activated inward rectifier potassium channel 2 (Homo sapiens), P48051; HEK293-GIRK2 thallium flux, Thallos fluorescence, MPD; calls only for hits at 25 µM; actives 0.05% (n = 63,000); AID 1259325, 2017; call rule not given here
An asterisk follows results filed as active; i = inactive; + = active, no number.

SMILES	GIRK2 activ
O=C(NCc1ccc(F)c(Cl)c1)c1nnn(-c2ccccc2)c1-c1ccccn1	i
COc1ccc(C)cc1S(=O)(=O)NCCNc1cc(Nc2ccccn2)nc(C)n1	i
COc1ccc(CNC(=O)Cn2nc3c(c2NC(=O)COc2ccc(Cl)cc2)CSC3)cc1	i
COc1ccc(NC(=O)c2cn(-c3cc(N(C)C)ncn3)cn2)cc1	i
COCCNC(=O)CSc1nc(-c2ccc(C)cc2)[nH]c1-c1ccccc1	i
CSc1ccccc1NC(=O)C(=O)NCC1(CO)CC1	i
CCCCNC(=O)c1c(C)c2c(=O)n(CC(=O)Nc3ccc4c(c3)OCCO4)ncn2c1C	i
CCOCCn1c(N2CCN(CCCc3ccccc3)CC2)nc2c1c(=O)[nH]c(=O)n2C	i
CCn1c(=O)c2c(nc3n(-c4cc(OC)ccc4OC)c(-c4ccccc4)cn23)n(C)c1=O	+
CCn1cc(/C=c2/sc3n(c2=O)C(c2ccccc2)C(C(=O)Nc2ccccc2C)=C(C)N=3)c(C)n1 (centres undefined)	i
O=C(CCCSc1ccccc1)Nc1nc(-c2cccnc2)cs1	i
CC/C=C\C/C=C\C/C=C\C/C=C\CCCCCCC(=O)O	i
CN1CCN(c2ncc(NC(=O)Nc3ccc(Cl)c(C(F)(F)F)c3)cn2)CC1	+
CCOc1ccc(NC(=O)COc2cc(C)nc(N3CCN(c4ccccc4)CC3)n2)cc1	i
COc1ccc(CNC(=O)COc2cc(C)nc(N3CCCCC3)n2)cc1	i
COC(=O)c1c(S(=O)(=O)N2CCN(c3cccc(Cl)c3)CC2)n[nH]c1C	+
Cn1c(SCC(=O)NCCCc2ccccc2)nc2c(-c3ccccc3)csc2c1=O	i
COc1cc(C(=O)N2N=C(c3ccccc3)CC2c2ccco2)cc(OC)c1OC (centres undefined)	i
O=C(Nc1cc(N2CCOCC2)ncn1)c1cc(-c2cccs2)on1	i
CCOc1c(C)cc(S(=O)(=O)NC(C)Cc2cccs2)cc1C (centres undefined)	i
Cc1cc(=O)n2c(-c3cccc(NC(=O)COc4ccc5ccccc5c4)c3)csc2n1	i
COc1ccc(-c2nc(-c3cn(CC(=O)Nc4cccc(C)c4)cn3)no2)cc1	i

High-throughput results from PubChem.
